# D2 ag-1 – agonists of human D2 dopamine receptor (beta-arrestin) | P14416 | DiscoveRx PathHunter D2 beta-arrestin, luminescence, 90 min; 100% = 57 uM dopamine signal | activation, % (no concentration beside the values) | hit rate 0.084% among 360,000 | AID 624465; in the data active means activation above about 40%
# Target sequence (P14416 whole entry, looked up): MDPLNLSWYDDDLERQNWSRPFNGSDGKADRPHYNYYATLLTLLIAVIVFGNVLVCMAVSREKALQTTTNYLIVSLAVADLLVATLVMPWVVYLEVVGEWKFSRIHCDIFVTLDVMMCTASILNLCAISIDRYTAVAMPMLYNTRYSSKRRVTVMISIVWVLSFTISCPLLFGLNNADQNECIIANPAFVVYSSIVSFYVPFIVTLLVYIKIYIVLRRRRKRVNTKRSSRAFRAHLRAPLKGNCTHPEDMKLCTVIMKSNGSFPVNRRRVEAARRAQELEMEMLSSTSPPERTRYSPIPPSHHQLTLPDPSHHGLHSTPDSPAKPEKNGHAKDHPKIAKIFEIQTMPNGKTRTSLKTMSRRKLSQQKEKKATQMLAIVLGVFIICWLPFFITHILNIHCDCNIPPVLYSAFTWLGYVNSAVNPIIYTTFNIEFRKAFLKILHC
#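 Agonist mode: compounds alone added to overnight-plated D2 PathHunter cells for 90 min at 37 C, with 57 uM final dopamine (EC100) defining full response. Beta-arrestin recruitment detected by chemiluminescent reagent, read after 1 h at ambient temperature.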
# D2 PAM-1 – positively modulates the human D2 dopamine receptor allosterically; potentiation, % at 10 µM; AID 485347; HEK293 T-REx D2, calcium flux, EC20 dopamine potentiation; P14416; hit rate 0.34% among 340,000;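 active means potentiation over 3 SD above the plate norm, cut at about 30% in these data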; further: 0% is about no effect
#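 Cells plated with tetracycline inducer and held overnight at 30 C; calcium dye loaded 30–90 min at room temperature; baseline taken, compound added and read 180 s; EC20 dopamine then added and read 180 s.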
# D2 antag – antagonists of human D2 dopamine receptor; HEK293 TREx D2 cells, calcium flux, dopamine EC80; hit rate 2% among 340,000; inhibition, % at 10 µM; P14416; AID 485344; in the data active means inhibition above about 30%; inactive means below that, where a call was filed; further: 0% is about no effect
#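 Calcium flux kinetic readout in an inducible HEK293 TREx D2 line plated overnight at 30 C. After 180 s compound exposure, an EC80 dopamine challenge follows with another 180 s kinetic read to detect antagonism.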
# D2 ag-2 – D2 dopamine receptor (human) agonism; HEK293 T-REx D2 cells, calcium flux agonist mode; activation, % at 2 µM; hit rate 0.53% among 340,000; AID 485358;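 active means activation over 3 SD above normal in the single-dose calcium agonist read, cut at about 30% in these data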; further: 0% is about no effect
#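 Agonism scored from kinetic calcium signal (1 read/sec, 180 s) following compound pin transfer, after a 10 s baseline. Cells: HEK293 Trex line expressing inducible D2 receptor coupled to calcium, dye-loaded after overnight culture at 30 C.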
# D2 PAM-2 – positive allosteric modulators of human D2 dopamine receptor; P14416; DiscoveRx D2 beta-arrestin cells, luminescence, 90 min; 100% = 57 uM dopamine signal; potentiation, % (no concentration beside the values); hit rate 0.23% among 360,000; in the data active means potentiation above about 50%
#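 PathHunter D2 cells, attached overnight at 37 deg C, received compound in DMSO plus dopamine at EC20 (50 nM final) for 90 min at 37 deg C. Beta-arrestin recruitment was read as luminescence after 1 h with detection reagent at ambient temperature.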
# Numbers without * were called inactive; ? = inconclusive; · = not tested or not shown. In the library only some 2.4% were active in any assay of this set; here they are far more common.
SMILES,D2 ag-1,D2 PAM-1,D2 antag,D2 ag-2,D2 PAM-2
CCOc1ccccc1CNC(=O)c1cn(-c2ccc(OC)cc2)c(=O)c2ccccc12,·,7.8,·,-0.4,·
COc1ccc2c(c1)C(C)CC(C)(C)N2C(=O)Nc1ccccc1 (stereo not given),1.1,-3.3,54.0*,1.2,-1.9
Cc1ccccc1C(=O)NCCNc1ccc([N+](=O)[O-])cc1,-4.5,-0.4,32.8*,-0.2,-5.8
COc1ccc(NC(=O)C/C(C)=N/NC(=O)c2ccccn2)c(OC)c1,4.5,30.1*,15.1,-1.0,-5.3
Cn1nc(C(=O)Nc2ccc(Br)cc2)cc1C(=O)Nc1ccc(Br)cc1,-5.2,4.1,38.3*,-0.2,-11.6
O=C(O)Cc1cn(-c2ccccc2)nc1-c1ccc(Cl)cc1,0.7,30.9*,-10.4,-0.7,-16.2
O=C(O)CC(NC(=O)C12CC3CC(CC(C3)C1)C2)c1cc([N+](=O)[O-])ccc1Cl (stereo not given),-3.9,9.6,72.3*,-1.7,2.7
CCN(CC1CCCN(CCc2cccc(F)c2)C1)C(=O)c1ccoc1C (stereo not given),-3.2,·,·,·,-51.1
CSc1nc(NCc2ccco2)c2ccccc2n1,-1.6,-5.0,30.7*,0.6,-10.3
O=C(NCCNC1CCCCC1)c1ccco1,-1.4,7.5,4.8,11.9,-6.5
CC(=O)Nc1ccc(NC(=O)CSc2ncnn2-c2ccccc2)cc1,-2.5,31.0*,15.3,0.3,4.6
Cc1ccc(NC(=O)C2CCN(S(=O)(=O)c3cccc4nonc34)CC2)cc1,5.1,-5.7,·,·,1.9
COc1ccc(N2CC(NC(=O)C(c3ccccc3)c3ccccc3)CC2=O)cc1 (stereo not given),·,16.2,·,0.1,·
CCN1CCN(Cc2ccc(OCc3ccccc3)cc2)CC1,-3.0,31.7*,-13.0,-1.8,-11.4
CC1CCCN(CCCOc2ccccc2-c2ccccc2)C1 (stereo not given),-1.8,-27.7,73.4*,-1.3,-20.6
CCCCCCN(C(=O)CCCCCN1C(=O)NC(c2ccc(-c3ccccc3)cc2)C(C(=O)OCc2ccccc2)=C1C)C(C(=O)NCCCC)C1CCCCC1 (stereo not given),·,3.3,22.8,0.2,·
CC1CCCN(CCOCCSc2ccccc2)C1 (stereo not given),-5.0,-19.9,1.5,-2.5,-26.3
COc1ccc(CCn2c(N)cc(=O)[nH]c2=S)cc1OC,-3.1,33.9*,-16.0,0.3,-20.0
CCN1CCC(N(Cc2ccc(F)cc2)C(=O)Nc2cccc(C(F)(F)F)c2)CC1,·,-3.5,·,3.0,·
NC1=NC2(CCCC2)n2c(nc3ccccc32)N1,-3.4,1.3,2.2,-0.2,-8.8
CC(=O)N1CCN(C(=S)NC(=O)C23CC4CC(CC(C4)C2)C3)CC1,-1.2,33.9*,-3.0,0.3,-13.5
COc1ccc(NC(=O)CCCCC(=O)Nc2ccc(OC)cc2OC)c(OC)c1,-1.6,·,·,·,-2.1
Cc1cc(C)n2nnnc2n1,-0.6,-6.7,38.3*,0.5,-8.0
CCOC(=O)c1[nH]c(C)c(C(=O)NC(CC)Cc2ccccc2)c1C (stereo not given),·,4.0,·,3.6,·
COc1cc(OC)c(NC(=O)c2cn(C3CCCC3)c(=O)c3c2c2ccccc2n3C)cc1Cl,·,-1.1,·,0.1,·
SMILES,D2 ag-1,D2 PAM-1,D2 antag,D2 ag-2,D2 PAM-2
O=C(O)c1ccc(NC(=O)c2ccc3c(c2)C(=O)N(c2ccccc2)C3=O)cc1,-5.8,1.7,7.1,0.2,-4.9
N/C(=N\OC(=O)c1cccs1)c1cccnc1,?,17.5,-17.9,0.6,?
COc1cc(O)c(C(CC(=O)N2CCCC(C)C2)c2ccc(N(C)C)cc2)c(OC)c1 (stereo not given),-4.5,-4.0,31.3*,0.3,-10.6
COc1ccc(OC)c(NC(=O)C2CC(=O)n3ncnc3N2)c1 (stereo not given),0.4,33.3*,7.8,0.8,-7.7
S=C(NCCN1CCOCC1)Nc1ccc(Cl)cc1,-3.3,-12.8,1.1,0.4,-7.4
Cc1oc(-c2cccc(Cl)c2)nc1CN1CCCC(C(=O)N2CCN(c3ccc(F)cc3)CC2)C1 (stereo not given),·,4.9,·,0.3,·
Cc1oc2ccc(O)c(CN3CCN(C)CC3)c2c1C(=O)Nc1cccc(Cl)c1C,·,-0.4,·,1.2,·
COc1ccc(Cn2c(C3CCCCC3)nc3c(c(=O)c4ccccc4n3C)c2=O)cc1,-2.9,-3.1,41.9*,4.7,-15.7
O=C(C[n+]1cccc(CNC(=O)c2ccc(OC(F)F)cc2)c1)Nc1cc(C(F)(F)F)ccc1Cl,-2.1,-18.7,63.0*,-1.2,-38.8
COc1ccc(N2CCN(C(=O)CS(=O)(=O)c3cccc4nsnc34)CC2)cc1,·,10.1,·,1.6,·
CC(=O)N1CCC(C(=O)NCCOc2cccc(C)c2)CC1,1.2,-2.3,34.6*,-0.9,1.3
CCOc1ccccc1-n1c(SCC(=O)NC)nnc1-c1ccco1,-0.1,9.7,-1.8,0.3,-2.7
Cc1cccc(Cn2c(=O)n(CCCCC(=O)NCc3ccc4c(c3)OCO4)c(=O)c3ccccc32)c1,·,-4.5,·,-0.2,·
COc1cc(OC)c(OC)cc1CN1CCN(c2ccccc2OC)CC1,0.7,-15.0,70.1*,-0.2,-21.1
N#C/C(=C\c1coc2ccc(O)cc2c1=O)C(=O)Nc1nc2ccccc2s1,8.4,-0.6,-7.8,59.1*,0.2
COc1ccccc1N1CCN(C/C(C)=C/c2ccccc2)CC1,-1.6,-23.0,74.1*,0.1,-17.7
O=C(NC1CCCCC1)N1CCc2ccccc2C1,-4.4,2.0,-2.8,-0.1,-26.3
CC(C)(Oc1ccc(Cl)cc1)C(=O)N1CCN(c2ccccn2)CC1,-3.3,2.1,43.0*,-0.8,-19.9
O=C(NCC1CCCO1)C(=O)NCC(c1ccco1)N1CCN(c2ccccc2)CC1 (stereo not given),14.1,-5.9,20.5,35.5*,-8.3
Cc1cc2c(cc1S(=O)(=O)N(CCO)Cc1ccccc1)OCC(=O)N2,·,10.6,·,2.2,·
COc1ccc(NC(=O)CN2CCCN(S(=O)(=O)c3ccc(Br)cc3)CC2)c(OC)c1,·,-4.5,·,0.7,·
Cc1ccc(Nc2nnc(-c3ccc(C)c(S(=O)(=O)N4CCN(C)CC4)c3)c3ccccc23)c(C)c1,·,-8.9,·,8.3,·
COc1cc(-c2noc(C)c2C#CC2(N)CCCCC2)cc(OC)c1OC,-4.1,-13.1,4.6,-0.3,-9.7
CC(C)c1ccc(NC(=O)C2CCN(S(=O)(=O)c3ccc4c(c3)NC(=O)CO4)CC2)cc1,1.3,-14.4,-4.4,0.2,-13.9

# From PubChem
